Assay outcomes deposited in PubChem by The Scripps Research Institute Molecular Screening Center.
FBW7 activator: FBW7 E3 ligase activators, primary screen, biochemical, AlphaScreen, human; AlphaScreen FBW7–phospho-cyclin E peptide binding, activator screen; F-box/WD repeat-containing protein 7 (Homo sapiens), Q969H0; normalized activity (activation), % at 26.1 µM; AID 1259310, 2017; 650,000 tested, 0.13% active; in the data active = normalized activity above about 1.9%;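 note: purified mutant Fbw7 with reduced substrate affinity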
GPR151 ag: activators of human GPR151, primary screen, cell-based, PathHunter beta-arrestin, luminescence. G-protein coupled receptor 151 (Homo sapiens), Q8TDV0. PathHunter beta-arrestin GPR151 cells. activation, % at 11.2 µM. 650,000 tested, 1% active; in the data active = activation above about 4.9%;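 note: 0% = median of compound wells and 100% = cells with positive control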
MITF inh: MITF inhibitors, primary screen, biochemical, AlphaScreen, human. Microphthalmia-associated transcription factor (Homo sapiens), O75030. AlphaScreen MITF homodimerization, bead proximity signal. inhibition, % at 2.6 µM. 650,000 tested, 0.91% active. AID 1259374, 2018; in the data active = inhibition above about 50%;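 note: 0% = vehicle wells with protein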
Target sequence (O75030 whole entry, looked up): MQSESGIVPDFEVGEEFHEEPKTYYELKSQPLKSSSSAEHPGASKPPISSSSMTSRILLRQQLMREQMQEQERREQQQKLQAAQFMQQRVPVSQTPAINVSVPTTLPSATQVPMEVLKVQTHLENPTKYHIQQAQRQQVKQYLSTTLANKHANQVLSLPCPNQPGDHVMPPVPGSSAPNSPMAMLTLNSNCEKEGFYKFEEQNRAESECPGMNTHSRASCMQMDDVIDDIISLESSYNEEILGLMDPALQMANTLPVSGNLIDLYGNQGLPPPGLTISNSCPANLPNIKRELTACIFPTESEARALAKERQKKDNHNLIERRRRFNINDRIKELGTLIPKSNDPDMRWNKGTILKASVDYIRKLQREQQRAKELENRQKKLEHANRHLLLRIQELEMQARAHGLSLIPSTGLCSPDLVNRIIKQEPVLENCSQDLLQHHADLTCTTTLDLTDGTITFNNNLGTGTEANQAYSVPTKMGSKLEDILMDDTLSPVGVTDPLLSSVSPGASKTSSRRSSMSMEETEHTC
TEAD-YAP inh: TEAD-YAP interaction inhibition, primary screen, TEAD-YAP interaction inhibitor project, luminescence, HEK-TIYL cells | TEAD-Gal4/YAP UAS-luciferase luminescence | inhibition, % at 9.12 µM | 640,000 tested, 1.4% active | AID 1259422, 2018; in the data active = inhibition above about 32%;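 note: 0% = median of test compound wells and 100% = reference inhibitor wells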
* hit, by the source's call. Rows were chosen to be rich in hits. Some 3.5% of all compounds tested hit in one or more screens of this group.

SMILES	FBW7 activator	GPR151 ag	MITF inh	TEAD-YAP inh
Oc1ccc(N=Nc2ncn[nH]2)c(O)c1	0	0	92*	11
COc1ccc(CN2CCN(C/C=C/c3ccccc3)CC2)cc1	0	0	47	-3
CCOC(=O)C1=CN(C(C)C)C=C(C(=O)OCC)C1c1ccc(OC)c(O)c1	0	2	3	-5
COc1ccc(CC(=O)Nc2cc(NC(=O)c3cccs3)ccc2C)cc1OC	0	-1	17	32*
Cc1oc2c(cc(NS(=O)(=O)c3ccc(Cl)cc3)c3ccccc32)c1C(=O)OC(C)C	0	1	-7	-7
Cc1ccc(OCc2nc(-c3ccccn3)no2)c(Br)c1	0	-7	4	39*
CCOC(=O)CCCN(Cc1ccc(F)cc1)S(=O)(=O)c1ccc(F)c(C)c1	0	3	13	5
Fc1cc(-c2nc(Nc3cccc(Cn4ccnc4)c3)ncc2F)cc(N2CCOCC2)c1	0	-2	-2	94*
O=C(Nc1cccc(O)c1)c1cc(-c2ccc(O)cc2)on1	0	-3	5	65*
COC(=O)c1ccc(/C=C(\C(=O)C(=O)O)c2ccc3ccccc3n2)cc1	0	-2	11	60*
O=C(Nc1ccc(-c2cn[nH]n2)cc1)C1COc2ccc(F)cc2C1 (centres undefined)	0	2	0	34*
CCOc1ccc(-c2cn3c4ccccc4n(CCN(CC)CC)c3n2)cc1	1	0	16	-10
Nc1ncnc(N/N=C/c2ccc(O)cc2)c1[N+](=O)[O-]	0	-3	-2	68*
O=C(Cn1c(=O)[nH]c2ccccc21)NCc1ccc2c(c1)OCO2	0	-6	6	75*
CC(C)(C)c1ccc(-c2ncc3ccccn23)cc1	0	-2	14	72*
Cc1ccsc1/C=N\NC(=O)c1n[nH]c2c1CCCC2	0	-9	13	82*
CN1CCC(N(C)Cc2cccc(Br)c2)CC1	0	0	35	-3
CCC(C)(C)NC(=O)C(OC(=O)c1ccco1)c1ccc(C)cc1 (centres undefined)	1.9*	0	8	-3
CC(=O)Nc1ccc2nc(NC(=O)c3ccccc3C)sc2c1	0	-5	-5	-56
C=CCN1C(=O)/C(=C/c2ccc(OC)c(OC(C)=O)c2)SC1=S	1	0	-1	-11
CC(C)N(CCNc1nc(Nc2nccc3ccccc23)nc2c1ncn2C(C)C)C(C)C	0	-1	20	50*
CC1(C)CC(=O)C2=C(C1)OC(N)=C(C#N)C2c1cc(C(C)(C)C)c(O)c(C(C)(C)C)c1 (centres undefined)	0	1	11	80*
c1ccc(-c2csc(Nc3ccnc(Nc4ccc(N5CCOCC5)cc4)c3)n2)cc1	0	4	-5	64*
Cc1ncn(-c2ccc(Nc3ncc4cccc(-c5ccncc5)c4n3)cc2)n1	1	2	4	45*
COC(=O)c1[nH]c2c(c1C)C(=O)CC(c1ccccc1Cl)C2 (centres undefined)	0	0	20	52*
SMILES	FBW7 activator	GPR151 ag	MITF inh	TEAD-YAP inh
Cc1ccccc1C(=O)/C(C#N)=N/Nc1c(C)n(C)n(-c2ccccc2)c1=O	-1	0	70*	20
Cn1c2c(c(=O)n(C)c1=O)C(c1ccc(F)cc1)C1=C(CC(C)(C)CC1=O)N2 (centres undefined)	0	0	3	10
C=CCn1c(SCC(=O)Nc2sccc2C(N)=O)nnc1-c1ccccc1	0	-1	5	26
O=C(Cc1cccc(F)c1)N1CCC(O)(c2ccccn2)CC1	0	0	-4	0
COc1ccc(NC(=O)NC(=O)C(F)(F)F)cc1	1	0	12	1
N#Cc1c(N)n(CCNC(=O)c2ccc(Br)cc2)c2nc3ccccc3nc12	1	-1	18	11
Cc1cccc(N2CCN(C(=O)c3ccc(N4CCCC4=O)cc3)CC2C)c1 (centres undefined)	0	0	-2	-2
Cc1nc(C)n(-c2ccc(Nc3ncc(F)c(-c4cc(F)cc(N5CCOCC5)c4)n3)cc2)n1	0	2	-5	-2
COc1ccccc1NC(=O)Cn1c(C)cc(=O)c2cccc(C)c21	0	1	-1	3
CCCN(CCC)S(=O)(=O)c1ccc(C(=O)Nc2nc3c(ccc4ccccc43)s2)cc1	0	-1	-4	8
CC(C)n1c2ccccc2n2c(=O)c(=O)n(CC(=O)c3ccc(F)cc3)nc12	0	0	2	2
Cc1sc(NC(=O)c2cc(-c3ccc(C(C)(C)C)cc3)nc3ccccc23)c(C(N)=O)c1C	2	0	20	46*
CC(=O)Nc1ccc(S(=O)(=O)N2c3ccccc3C(C)=CC2(C)C)cc1	0	0	0	58*
Cc1cc(C(=O)N2CCCC(c3nc(-c4ccncc4)ncc3-c3ccccc3C)C2)no1 (centres undefined)	0	1	-7	58*
CCOC(=O)c1c(Cl)nc(Cl)c(Cl)c1Nc1cccc(C)c1	0	1	-4	25
N#Cc1cc2c(=O)n3ccccc3nc2n(Cc2ccccc2)c1=NC(=O)c1cccs1	0	-1	4	-8
Cc1ccc(N=Cc2sc3ccccc3c2O)cc1C	0	-1	-4	74*
COCCNC(=O)C(OC(=O)c1ccco1)c1ccccc1OC (centres undefined)	1.9*	-1	9	14
CCOC(=O)C1CCN(c2nc(-c3ccncc3)nc3cnccc23)CC1	0	4	-4	33*
COc1ccc(OC)c(CN2C(=O)NC(=O)/C(=C\c3ccco3)C2=O)c1	-1	3	57*	-1
CN(C)c1ccc(C2OCC3(CO2)SC(=O)NC3=O)cc1 (centres undefined)	4.9*	-1	11	12
CC(=O)c1ccc(NC(=O)c2cnn3c(C(F)(F)F)cc(-c4ccc(Br)cc4)nc23)cc1	0	1	9	-6
Oc1ccc(CN2CCN(Cc3ccccc3)CC2)c2cccnc12	-1	0	95*	1
COc1ccc(C2Oc3c(cccc3OC)C=C2[N+](=O)[O-])cc1OC (centres undefined)	0	-2	14	43*
c1ccc(CN2CCN(c3ncccn3)CC2)nc1	1	-3	14	-2
COc1cccc(C(=O)N2CCN(Cc3cc(OC)c(OC)c(OC)c3)CC2)c1	0	1	49	-6
CS(=O)(=O)Nc1cccc(-c2cnc3c(Nc4ccc(O)cc4)nccn23)c1	0	-1	-1	-3
CCOc1ccccc1NC(=O)c1cnc(N2CCN(c3ccccn3)CC2)c2ccccc12	0	1	8	55*
CCOC(=O)NN=C(Cc1ccccc1)Cc1ccccc1	0	1	-3	-32
CCCCN1C=CC(=C2C(=O)c3ccccc3C2=O)C=C1	1	-8	18	96*
